Source: PubChem BioAssay (NCATS)
Inconclusive results are not listed. A call without a number means that no potency is given here. Calls of active or inactive are those of the source. Calls come from the whole dose curve; as a rule, active = well fitted inhibition curve with a large enough effect; inconclusive = small, poorly fitted or top-dose-only effect; inactive = no such curve, though single readings can be large or run the other way.

These compounds were tested against Cytochrome P450 3A7 (Homo sapiens) (UniProt P24462) (assay: Cytochrome P450 family 3 subfamily A member 7 (CYP3A7) small molecule antagonists: luciferase biochemical qHTS assay (AID 1963596; note: nearly all actives have a fitted effect of over 40% in size)). Settings: P450-Glo CYP3A7 enzyme luminescence, 1 h; series mostly up to 57.4 µM.
Sequence of Cytochrome P450 3A7 (Homo sapiens) (P24462 whole entry, looked up): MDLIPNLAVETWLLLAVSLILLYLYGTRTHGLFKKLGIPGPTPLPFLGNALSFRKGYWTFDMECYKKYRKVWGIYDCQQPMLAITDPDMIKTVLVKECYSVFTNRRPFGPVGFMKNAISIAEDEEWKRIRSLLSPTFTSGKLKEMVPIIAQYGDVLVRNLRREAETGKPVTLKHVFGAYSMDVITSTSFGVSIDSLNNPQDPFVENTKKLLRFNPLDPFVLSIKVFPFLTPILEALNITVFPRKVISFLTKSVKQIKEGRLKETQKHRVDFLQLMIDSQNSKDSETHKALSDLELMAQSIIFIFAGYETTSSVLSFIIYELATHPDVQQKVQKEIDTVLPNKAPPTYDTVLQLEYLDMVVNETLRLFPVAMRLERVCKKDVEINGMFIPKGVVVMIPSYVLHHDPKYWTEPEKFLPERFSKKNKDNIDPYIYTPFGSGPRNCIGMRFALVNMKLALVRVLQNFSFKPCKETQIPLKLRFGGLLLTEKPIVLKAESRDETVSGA
Text: National Center for Advancing Translational Sciences [NCATS] Assay Overview: Cytochrome P450 (CYP) enzymes are membrane-bound hemeproteins that play a key role in metabolism of drugs and xenobiotics. The CYP3A subfamily is the most abundant, representing 30% of the total adult hepatic CYP content, whereas CYP3A7 is found predominantly in human fetal liver and accounts up to 50% of the total fetal hepatic CYP content. Testing the effect of chemicals on CYP isozymes is useful to minimize the adverse drug reactions and toxicities in the drug development process. Chemicals were tested for their effect on CYP enzyme activities by using P450-Glo (TM) screening systems (Promega Corporation, Madison, WI). These systems provide a luminescent method containing proluciferin substrates and are converted to luciferin products by CYP isozymes. The luciferin products formed are detected with a luciferin detection reagent, and the amount of light produced is proportional to CYP activity. P450-Glo (TM) CYP3A7 screening system (Catalog. No. V8812) was used to detect the compounds that interfere with CYP3A7 activity. The positive control compound used for CYP3A7 assay is ketoconazole (Sigma-Aldrich, St. Louis, MO).
Assay Protocol Summary: Two ul of enzyme-substrate mix was dispensed into medium binding white/solid 1536-well plates (Greiner Bio-One North America Inc., Monroe, NC) using a Flying Reagent Dispenser (FRD, Aurora Discovery, San Diego, CA). Compounds dissolved in DMSO, and positive control (ketoconazole) were transferred to the assay plates at 23 nl using a Pintool station (Wako, San Diego, CA). The assay plates were incubated at room temperature for 10 min. Then 2 ul of NADPH regeneration solution was added to each well of the assay plates using an FRD and incubated at room temperature for 1 h. The reaction was stopped by adding 4 ul of detection reagent using an FRD and after 20 min incubation at room temperature the luminescence signal was measured using a ViewLux plate reader (Perkin Elmer, Shelton, CT). Data were expressed as relative luminescence units.
Potency is the fitted concentration of half-maximal effect.

Structure (SMILES)	Potency
CC(C)Cc1ccc(C(C)C(=O)O)cc1 (stereo not given)	inactive
O=C(NCCCCN1CCN(c2cccc(Cl)c2Cl)CC1)c1cc2ccccc2s1	2.82 µM (active)
OCCOCCOCCO	inactive
CCCCCCOC(=O)/N=C(\N)c1ccc(NCc2nc3cc(C(=O)N(CCC(=O)OCC)c4ccccn4)ccc3n2C)cc1	inactive
O=C(c1ccc(OC(F)F)c(C#Cc2ccccn2)c1)N1Cc2cccnc2C1	inactive
C[C@H]1[C@H]2CC[C@H]3[C@@H]4CC=C5C[C@@H](N(C)C)CC[C@]5(C)[C@H]4CC[C@]23CN1C	inactive
O=C1NC(O)CCN1[C@@H]1O[C@H](CO)[C@H](O)[C@H]1O (stereo not given in full)	inactive
NC1CCN(c2cccc(Cl)n2)CC1	inactive
CC(C)c1cccc(C(C)C)c1NC(=O)Nc1ccc(Sc2ccc([N+](=O)[O-])cc2)cc1	inactive
O=C(NC[C@H](O)CN1CCc2ccccc2C1)c1cc(NC2COC2)ncn1	inactive
COc1cc2nc(=NC(=O)c3cccnc3)n3c(c2cc1OC)NCC3	inactive
C[C@H](O)CN(C)C	inactive
Cc1cccc(Oc2cnc(=O)[nH]c2)c1	inactive
O=C(O)P(=O)(O)O	inactive
Cc1cccc(C)c1NC(=O)CN1CCCC1	inactive
O=c1[nH]c(-c2ccc(C(F)(F)F)cc2)nc2c1CSCC2	inactive
OC[C@@H](O)[C@@H](O[C@@H]1O[C@H](CO)[C@H](O)[C@H](O)[C@H]1O)[C@H](O)[C@@H](O)CO	inactive
CC(C(=O)O)c1ccc2c(c1)Cc1cccnc1O2 (stereo not given)	inactive
CC1(C)CC(NC(=O)C(=O)Nc2ccc(Br)cc2)CC(C)(C)N1	inactive
COc1ccc(C2C(=O)c3ccccc3C2=O)cc1	inactive

Structure (SMILES)	Potency
Cn1cc(-c2cnc3ccc4ccc(CS(=O)(=O)NCc5ccccn5)cc4c(=O)c3c2)cn1	inactive
Oc1cn2c(n1)Nc1ccc(Cl)c(Cl)c1C2	inactive
O=c1cc(CO)occ1O	inactive
COC(=O)/C=C(/C)N	inactive
CC1(C)OC[C@@H](COC(=O)CCc2ccc(OC[C@@H](O)CNCCNC(=O)N3CCOCC3)cc2)O1	inactive
CCCCCCCCCC(=O)O	inactive
COc1ccc(-n2[nH]c(=O)c3[nH]c4cc(Cl)ccc4c(=O)c3c2=O)c(C)c1	inactive
Cn1ccc2cc3c(cc21)CCN3C(=O)Nc1cccnc1	inactive
O=C(O)CCCCCCCC(=O)O	inactive
CCN1CCN(C(=O)N[C@@H](C(=O)N[C@@H]2C(=O)N3[C@@H]2SC(C)(C)[C@H]3C(=O)O)c2ccccc2)C(=O)C1=O	inactive
CCOC(=O)N1c2ccc(C(F)(F)F)cc2[C@@H](N(Cc2cc(C(F)(F)F)cc(C(F)(F)F)c2)C(=O)OC)C[C@H]1CC	inactive
CCN1C[C@H](C)n2c(c(O)c3c(=O)n(Cc4ccc(F)c(Cl)c4)nc(C(=O)NC)c32)C1=O	inactive
CNC(=O)COC(=O)N1CCC(CCc2ccc(Cl)cc2)CC1	inactive
NC(=O)CC[C@@H](N)C(=O)O	inactive
COC(=O)Nc1nc2ccc(C(=O)c3ccccc3)cc2[nH]1	inactive
CC(=O)Nc1ccc(C(=O)O)cc1	inactive
C[C@@H]1CCC[C@H](C)N1CCCC(O)(c1ccccc1)c1ccccn1 (stereo not given in full)	inactive
N[C@@H](CC(=O)Nc1ccc(Oc2cc(F)c(F)cc2Br)cc1)C(=O)O	inactive
COc1cc(C(=O)NCCCCCC(=O)O)cc(OC)c1OC	inactive
CCN(CC)C(=O)C1CN2CCc3cc(OC)c(OC)cc3C2CC1OC(C)=O (stereo not given)	inactive
